Measured values taken from PubChem BioAssay (NCATS).
Records with an inconclusive call do not appear. Entries that show only a call come without a potency. A number with no mark means an inactive call. Calls of active or inactive are those of the source. Calls follow the shape of the dose curve; as a rule, active = well fitted cell-killing curve with a large enough effect; inconclusive = small, poorly fitted or top-dose-only effect, or effect the other way; inactive = flat fitted curve, though single readings scatter.

Experiments:
Test in all cases: Primary qHTS to identify gynecologic anti-cancer compounds using libraries of approved drugs and bioactive compounds (AID 1345084); also: nearly all actives have a fitted effect of over 55% in size
Details in all cases: Gynecologic cancer cell panel viability, ATPlite luminescence, 48 h; series mostly up to 57.5 µM
C33A = system: C33A
Summary of the method: (§1)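 Five-concentration response, 48 h; readout is ATP-driven luciferase luminescence.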

CAOV3 = system: CAOV3
Summary of the method: as §1

CASKI = system: CASKI
Summary of the method: as §1
Potency is read from the fitted curve at half-maximal effect.

CC(=O)N[C@H]1[C@H](O[C@H]2CC[C@@]3(C)C(CC[C@]4(C)C3CC=C3C5CC(C)(C)CC[C@]5(C(=O)O)[C@H](O[C@@H]5O[C@H](CO)[C@@H](O)[C@H](O)[C@H]5O)C[C@]34C)C2(C)C)O[C@H](CO[C@@H]2OC[C@H](O)[C@H](O)[C@H]2O[C@@H]2OC[C@@H](O)[C@H](O)[C@H]2O)[C@@H](O)[C@@H]1O (stereo partly specified)
activity change, negative = cytotoxicity (C33A): -4.04% [at 11.6 µM]
activity change, negative = cytotoxicity (CAOV3): 4.01% [at 11.6 µM]
activity change, negative = cytotoxicity (CASKI): -4.68% [at 11.6 µM]

C=C1CCC(OC(C)=O)C2(C)CC3(O)OC(=O)C(C)=C3CC12 (stereo unspecified)
Potency (C33A): inactive
Potency (CAOV3): inactive
Potency (CASKI): inactive

C=C1C(=O)O[C@H]2[C@H]1[C@@H](OC(=O)C(C)CO)C[C@@]1(C)[C@H](O)CCC(=O)[C@H]21 (stereo partly specified)
Potency (C33A): inactive
Potency (CAOV3): inactive
Potency (CASKI): inactive

C[C@@H]1CC[C@]2(C)C(C[C@@H](O)[C@H](O)[C@]23CO3)[C@@]1(C)CCc1ccoc1 (stereo partly specified)
Potency (C33A): inactive
Potency (CAOV3): inactive
Potency (CASKI): inactive

COC(=O)C1=CO[C@@H](O[C@@H]2O[C@H](COC(=O)/C=C/c3cc(OC)c(O)c(OC)c3)[C@@H](O)[C@H](O)[C@H]2O)[C@@H]2C(CO)=CC[C@H]12
Potency (C33A): inactive
Potency (CAOV3): inactive
Potency (CASKI): inactive

COc1cc(/C=C/C(=O)OC2CC(OC(C)=O)C(OC(C)=O)C3C2CCC2C(=O)OC(c4ccoc4)CC23C)ccc1O[C@@H]1O[C@H](CO)[C@@H](O)[C@H](O)[C@H]1O (stereo partly specified)
Potency (C33A): inactive
Potency (CAOV3): inactive
Potency (CASKI): inactive

COc1cc(C2Oc3c(O)cc(CCCO)cc3C2CO)ccc1O[C@H]1O[C@H](C)[C@@H](O)[C@H](O)[C@@H]1O (stereo partly specified)
Potency (C33A): inactive
Potency (CAOV3): inactive
Potency (CASKI): inactive

COc1ccc2c3c1O[C@H]1C[C@@H](O)C=C[C@@]31CCN(C)C2
Potency (C33A): inactive
Potency (CAOV3): inactive
Potency (CASKI): inactive

CC(C)CC(=O)OC[C@H]1O[C@@](COC(=O)CC(C)C)(O[C@H]2O[C@H](CO)[C@@H](O)[C@H](O)[C@H]2OC(=O)CC(C)C)[C@@H](OC(=O)CC(C)C)[C@@H]1O
Potency (C33A): inactive
Potency (CAOV3): inactive
Potency (CASKI): inactive

COc1cc(O[C@@H]2O[C@H](CO)[C@@H](O)[C@H](O)[C@H]2O)c(CCC(=O)OC[C@H]2O[C@@H](Oc3cc(OC)c(C4OC(=O)C(C)(O)C4O)cc3CCC(=O)O)[C@H](O)[C@@H](O)[C@@H]2O)cc1C1OC(=O)C(C)(O)C1O (stereo partly specified)
activity change, negative = cytotoxicity (C33A): -6.26% [at 11.6 µM]
activity change, negative = cytotoxicity (CAOV3): -7.94% [at 11.6 µM]
activity change, negative = cytotoxicity (CASKI): -4.91% [at 11.6 µM]

CCOC(=O)[C@H](CCc1ccccc1)CC1(C(=O)N[C@H]2CCc3ccccc3N(CC(=O)O)C2=O)CCCC1
Potency (C33A): inactive
Potency (CAOV3): inactive
Potency (CASKI): inactive

C/C=C/C=C/C(CC(=O)O)Nc1ccc(C=O)cc1 (stereo unspecified)
Potency (C33A): inactive
Potency (CAOV3): inactive
Potency (CASKI): inactive

C=C1CCC2C(C)(CO[C@@H]3O[C@H](CO)[C@@H](O)[C@H](O)[C@H]3O)C(O)CCC2(C)C1C(=O)CC1=CCOC1=O (stereo partly specified)
Potency (C33A): inactive
Potency (CAOV3): inactive
Potency (CASKI): inactive

O=C(OCc1cccc(O)c1O[C@@H]1O[C@H](CO)[C@@H](O)[C@H](O)[C@H]1O)C1(O)C(=O)C2C=CC1C1C=CC(=O)C(O)(C(=O)OCc3cccc(O)c3O[C@@H]3O[C@H](CO)[C@@H](O)[C@H](O)[C@H]3O)C21 (stereo partly specified)
activity change, negative = cytotoxicity (C33A): -2.5% [at 11.6 µM]
activity change, negative = cytotoxicity (CAOV3): -10.6% [at 11.6 µM]
activity change, negative = cytotoxicity (CASKI): -17.5% [at 11.6 µM]

C=CC(C)(O)CC/C=C(\C)C(=O)OC1CC2(C(=O)O)CCC3(C)C(=CCC4C5(C)CCC(OC6OC(COC7OCC(O)C(O)C7O)C(O)C(OC7OCC(O)C(O)C7O)C6OC6OC(CO)C(O)C(O)C6OC6OCC(O)C(O)C6O)C(C)(C)C5CCC43C)C2CC1(C)C (stereo unspecified)
activity change, negative = cytotoxicity (C33A): 0.0336% [at 6.55 µM]
activity change, negative = cytotoxicity (CAOV3): 2.82% [at 6.55 µM]
activity change, negative = cytotoxicity (CASKI): 0.559% [at 6.55 µM]

CN1CC[C@@H](NC(=O)Nc2ccc(C#N)cc2)C[C@@H]1c1nc2ccccc2[nH]1
Potency (C33A): inactive
Potency (CAOV3): inactive
Potency (CASKI): inactive

CO[C@@H]1COCC[C@@H]1N[C@@H]1CC[C@@](C(=O)N2CCc3ncc(C(F)(F)F)cc3C2)(C(C)C)C1
Potency (C33A): inactive
Potency (CAOV3): inactive
Potency (CASKI): inactive

C=C1CC[C@H]2[C@@](C)(CCC[C@@]2(C)C(=O)O)[C@@H]1CCC(C)CCO (stereo partly specified)
Potency (C33A): inactive
Potency (CAOV3): inactive
Potency (CASKI): inactive

CNC(=O)[C@H]1O[C@@H](n2cnc3c(NCc4ccc(N)c(I)c4)ncnc32)[C@H](O)[C@@H]1O
activity change, negative = cytotoxicity (C33A): 17.6% [at 11.6 µM]
activity change, negative = cytotoxicity (CAOV3): -1.57% [at 11.6 µM]
activity change, negative = cytotoxicity (CASKI): 16.3% [at 11.6 µM]

OCCc1ccc(O[C@@H]2O[C@H](CO)[C@@H](O)[C@H](O)[C@H]2O)c(O)c1
Potency (C33A): inactive
Potency (CAOV3): inactive
Potency (CASKI): inactive

COC(=O)C1=COC(O[C@@H]2O[C@H](CO)[C@@H](O)[C@H](O)[C@H]2O)/C(=C\COC(=O)c2ccc(OC3OC(CO)C(O)C(O)C3O)c(OC)c2)C1CC(=O)OCCc1ccc(O)cc1 (stereo partly specified)
activity change, negative = cytotoxicity (C33A): 7.7% [at 11.6 µM]
activity change, negative = cytotoxicity (CAOV3): -8.27% [at 11.6 µM]
activity change, negative = cytotoxicity (CASKI): 3.94% [at 11.6 µM]

COc1ccc(C[C@H](N)C(=O)N[C@H]2[C@@H](O)[C@H](n3cnc4c(N(C)C)ncnc43)O[C@@H]2CO)cc1
Potency (C33A): 2820 nM (active)
Potency (CAOV3): 1120 nM (active)
Potency (CASKI): 1580 nM (active)

COC(=O)CC1(O)C(=O)Nc2ccccc21 (stereo unspecified)
Potency (C33A): inactive
Potency (CAOV3): inactive
Potency (CASKI): inactive

C/C=C(\C)C(=O)O[C@H]1[C@H](O)[C@]2(COC(C)=O)[C@H](O)C[C@]3(C)C(=CCC4[C@@]5(C)CC[C@H](O[C@@H]6O[C@H](C(=O)O)[C@@H](O[C@@H]7O[C@H](CO)[C@@H](O)[C@H](O)[C@H]7O)[C@H](O)[C@H]6O[C@@H]6O[C@H](CO)[C@@H](O)[C@H](O)[C@H]6O)[C@](C)(CO)C5CC[C@]43C)[C@@H]2CC1(C)C (stereo partly specified)
activity change, negative = cytotoxicity (C33A): 1.25% [at 11.6 µM]
activity change, negative = cytotoxicity (CAOV3): -14.1% [at 11.6 µM]
activity change, negative = cytotoxicity (CASKI): 1.43% [at 11.6 µM]

COc1c(C)c(C(=O)c2ccc(N)c(C(=O)O)c2)n2ccccc12
Potency (C33A): inactive
Potency (CAOV3): inactive
Potency (CASKI): inactive

CC(=C/C(=O)O)/C=C/[C@]1(O)[C@@]2(C)CO[C@]1(C)C[C@H](O[C@@H]1O[C@H](CO)[C@@H](O)[C@H](O)[C@H]1O)C2
Potency (C33A): inactive
Potency (CAOV3): inactive
Potency (CASKI): inactive

C=C1[C@H]2CC[C@]3(O)[C@@](CC[C@@H]4[C@](C)(C(=O)O)CCC[C@]43C)(C2)[C@H]1OC(=O)/C(C)=C\C
Potency (C33A): inactive
Potency (CAOV3): inactive
Potency (CASKI): inactive

C[C@@H]1O[C@@H](O[C@H]2[C@H](O[C@H]3[C@H](O[C@H]4CC[C@@]5(C)C(CC[C@]6(C)C5CC=C5[C@@H]7CC(C)(C(=O)O)C[C@@H](O)[C@]7(C)CC[C@]56C)[C@@]4(C)CO)O[C@H](C(=O)O)[C@@H](O)[C@@H]3O)O[C@H](CO)[C@H](O)[C@@H]2O)[C@H](O)[C@H](O)[C@H]1O (stereo partly specified)
activity change, negative = cytotoxicity (C33A): 4.66% [at 11.6 µM]
activity change, negative = cytotoxicity (CAOV3): 15.7% [at 11.6 µM]
activity change, negative = cytotoxicity (CASKI): 2.76% [at 11.6 µM]

C[C@@H]1O[C@@H](O[C@H]2[C@H](O[C@H]3[C@H](O[C@H]4CC[C@@]5(CO)C(CC[C@]6(C)C5CC=C5C7CC(C)(C)C[C@@H](O)[C@]7(C)CC[C@]56C)C4(C)C)O[C@H](C(=O)O)[C@@H](O)[C@@H]3O)OC[C@@H](O)[C@@H]2O)[C@H](O)[C@H](O)[C@H]1O (stereo partly specified)
activity change, negative = cytotoxicity (C33A): -1.54% [at 11.6 µM]
activity change, negative = cytotoxicity (CAOV3): 7.01% [at 11.6 µM]
activity change, negative = cytotoxicity (CASKI): 6.9% [at 11.6 µM]

O=C(O)[C@H]1CCCC[C@H]1C(=O)N1CCc2ccccc2[C@H]1CN1C(=O)c2ccccc2C1=O
Potency (C33A): inactive
Potency (CAOV3): inactive
Potency (CASKI): inactive

C/C=C(\C)C(=O)OC[C@H]1O[C@H](O[C@H]2O[C@H](CO)[C@@H](OC(=O)/C(C)=C/C)[C@H](O)[C@H]2O[C@@H]2O[C@H](CO)[C@@H](O)[C@H](O)[C@H]2O)[C@H](O[C@@H]2O[C@H](CO)[C@@H](O)[C@H](O)[C@H]2O)[C@@H](O)[C@@H]1O
activity change, negative = cytotoxicity (C33A): 3.37% [at 11.6 µM]
activity change, negative = cytotoxicity (CAOV3): 17% [at 11.6 µM]
activity change, negative = cytotoxicity (CASKI): 6.41% [at 11.6 µM]

OC[C@H]1O[C@@H](OCCc2ccc(O)cc2)[C@H](O)[C@@H](O)[C@@H]1O
Potency (C33A): inactive
Potency (CAOV3): inactive
Potency (CASKI): inactive

CCOC(=O)c1c(C)nn(-c2cccc([N+](=O)[O-])c2)c1C
Potency (C33A): inactive
Potency (CAOV3): inactive
Potency (CASKI): inactive

C/C=C/C=C/C=C/C(=O)O[C@@H]1[C@@H](OC)C2=C(C(=O)N(C(C)C(=O)O)C2)[C@@]2(C)CCCC(C)(C)[C@H]12 (stereo partly specified)
Potency (C33A): inactive
Potency (CAOV3): inactive
Potency (CASKI): inactive

Cn1c(=O)c2nc(/C=C/c3cccc(Cl)c3)n(C)c2n(C)c1=O
Potency (C33A): inactive
Potency (CAOV3): inactive
Potency (CASKI): inactive

CC(C)CC(=O)n1cc(C(N)=O)c(=O)cc1C(O)c1ccccc1 (stereo unspecified)
Potency (C33A): inactive
Potency (CAOV3): inactive
Potency (CASKI): inactive

N#Cc1ccnc(N2C(=O)CC[C@H]2C(=O)N(c2cncc(F)c2)[C@H](C(=O)NC2CC(F)(F)C2)c2ccccc2Cl)c1
Potency (C33A): inactive
Potency (CAOV3): inactive
Potency (CASKI): inactive

COCCN(C)Cc1ccc2nc3sc(C(=O)N(C)C4CCCCC4)cn3c2c1
Potency (C33A): inactive
Potency (CAOV3): inactive
Potency (CASKI): inactive

NC(=O)[C@H]1CCCCc2c1[nH]c1ccc(Cl)cc21
Potency (C33A): inactive
Potency (CAOV3): inactive
Potency (CASKI): inactive

CC1(C)CCC(C)(C)c2cc3c(cc21)Sc1ccccc1N=C3c1ccc(C(=O)O)cc1
Potency (C33A): inactive
Potency (CAOV3): inactive
Potency (CASKI): inactive

O=c1c2cccnc2n(-c2cccc([N+](=O)[O-])c2)c(=O)n1Cc1ccncc1
Potency (C33A): inactive
Potency (CAOV3): inactive
Potency (CASKI): inactive

C[C@@H]1O[C@@H](O[C@H]2[C@H](OC(=O)[C@]34CCC(C)(C)C[C@H]3C3=CCC5[C@@]6(C)C[C@H](O)[C@H](O[C@@H]7O[C@H](CO[C@@H]8OC[C@H](O)[C@H](O)[C@H]8O)[C@@H](O)[C@H](O)[C@H]7O)C(C)(C)C6CC[C@@]5(C)[C@]3(C)C[C@H]4O)OC[C@@H](O)[C@@H]2O)[C@H](O)[C@H](O[C@@H]2OC[C@](O)(CO)[C@H]2O)[C@H]1O[C@@H]1OC[C@H](O)[C@H](O[C@@H]2OC[C@@H](O)[C@H](O)[C@H]2O)[C@H]1O (stereo partly specified)
activity change, negative = cytotoxicity (C33A): -0.101% [at 6.55 µM]
activity change, negative = cytotoxicity (CAOV3): 12.2% [at 6.55 µM]
activity change, negative = cytotoxicity (CASKI): 2.2% [at 6.55 µM]
